{
  "source": "paper PMC7862700",
  "about": "“An all-to-all approach to the identification of sequence-specific readers for epigenetic DNA modifications on cytosine”",
  "assay_in_all_cases": "DAPPL (digital affinity profiling via proximity ligation, sequencing); 10 mM Tris-HCl pH 7.5, 50 mM NaCl, 1 mM DTT, 4% glycerol, room temperature, 30 min; GST-TFs on glutathione beads, 16-mer random dsDNA library, 0.1% formaldehyde crosslink after washing; high values mean tight binding",
  "conditions_in_all_cases": "protein: recombinant; tags: N-terminal GST; dsDNA, one strand shown",
  "key": {"SPIB": {"biological_target": "SPIB (Homo sapiens, UniProt Q01892 1-262)", "sequence (Q01892 whole entry, the tested form may be a part)": "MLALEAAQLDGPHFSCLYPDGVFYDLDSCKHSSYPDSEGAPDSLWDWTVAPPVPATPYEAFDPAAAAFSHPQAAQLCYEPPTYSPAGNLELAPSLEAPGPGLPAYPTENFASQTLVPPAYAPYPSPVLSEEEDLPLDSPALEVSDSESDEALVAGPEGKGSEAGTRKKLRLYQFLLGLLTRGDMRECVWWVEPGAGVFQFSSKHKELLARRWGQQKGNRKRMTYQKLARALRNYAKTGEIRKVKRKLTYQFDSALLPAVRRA", "procedure,_shortened": "(§1)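 Human transcription factors fused to GST were expressed in yeast, captured on glutathione beads, given DNA barcodes and pooled with a GST-only negative control. Pools were incubated with 200 nmole of a 16-mer random double-stranded DNA library in Tris/NaCl/DTT/glycerol buffer at room temperature for 30 min. They were then washed, crosslinked with 0.1% formaldehyde, proximity-ligated (BsaI/T4 ligase, 1 h, 37 °C), PCR-amplified and sequenced on an Illumina NextSeq500. Binding signal is each 6-mer's read frequency for a factor divided by its frequency for the GST control.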"}, "SPIC": {"biological_target": "T1, SPIC (Homo sapiens, UniProt Q8N5J4 1-248)", "T1 sequence": "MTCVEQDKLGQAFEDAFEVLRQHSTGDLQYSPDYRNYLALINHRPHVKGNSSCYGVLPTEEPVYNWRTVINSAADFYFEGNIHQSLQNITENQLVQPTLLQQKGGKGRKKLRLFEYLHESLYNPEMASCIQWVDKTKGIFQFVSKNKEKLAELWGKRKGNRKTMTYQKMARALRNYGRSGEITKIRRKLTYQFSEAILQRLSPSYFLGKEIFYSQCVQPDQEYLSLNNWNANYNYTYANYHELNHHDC", "procedure,_shortened": "as §1"}, "ERF": {"biological_target": "T2, ERF (Homo sapiens, UniProt P50548 1-548)", "T2 sequence": "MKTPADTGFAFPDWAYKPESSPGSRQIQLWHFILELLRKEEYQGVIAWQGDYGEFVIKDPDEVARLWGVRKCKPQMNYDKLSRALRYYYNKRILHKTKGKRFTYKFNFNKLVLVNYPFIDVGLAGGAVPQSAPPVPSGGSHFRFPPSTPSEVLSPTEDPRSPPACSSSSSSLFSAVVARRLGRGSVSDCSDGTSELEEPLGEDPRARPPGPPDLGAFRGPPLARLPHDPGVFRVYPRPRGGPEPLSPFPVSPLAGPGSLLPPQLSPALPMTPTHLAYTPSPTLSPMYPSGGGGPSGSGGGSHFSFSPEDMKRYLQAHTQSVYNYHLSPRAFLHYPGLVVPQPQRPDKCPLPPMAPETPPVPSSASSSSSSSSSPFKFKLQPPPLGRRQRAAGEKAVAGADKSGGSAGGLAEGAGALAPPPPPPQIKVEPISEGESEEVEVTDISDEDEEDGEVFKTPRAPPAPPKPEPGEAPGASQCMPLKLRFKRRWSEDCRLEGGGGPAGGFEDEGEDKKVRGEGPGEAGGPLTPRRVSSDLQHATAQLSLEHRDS", "procedure,_shortened": "as §1"}, "ETV7": {"biological_target": "T3, ETV7 (Homo sapiens, UniProt Q9Y603 1-341)", "T3 sequence": "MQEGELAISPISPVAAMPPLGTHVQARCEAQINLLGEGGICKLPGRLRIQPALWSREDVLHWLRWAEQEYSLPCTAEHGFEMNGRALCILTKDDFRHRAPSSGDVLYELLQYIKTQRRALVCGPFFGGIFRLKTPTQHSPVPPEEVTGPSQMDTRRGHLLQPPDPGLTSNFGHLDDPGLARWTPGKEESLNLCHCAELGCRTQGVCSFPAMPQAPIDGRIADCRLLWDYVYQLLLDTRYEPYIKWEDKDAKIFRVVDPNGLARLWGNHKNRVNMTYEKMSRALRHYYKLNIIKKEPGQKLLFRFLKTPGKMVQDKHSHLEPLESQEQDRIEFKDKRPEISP", "procedure,_shortened": "as §1"}, "ETV3L": {"biological_target": "T4, ETV3L (Homo sapiens, UniProt Q6ZN32 1-361)", "T4 sequence": "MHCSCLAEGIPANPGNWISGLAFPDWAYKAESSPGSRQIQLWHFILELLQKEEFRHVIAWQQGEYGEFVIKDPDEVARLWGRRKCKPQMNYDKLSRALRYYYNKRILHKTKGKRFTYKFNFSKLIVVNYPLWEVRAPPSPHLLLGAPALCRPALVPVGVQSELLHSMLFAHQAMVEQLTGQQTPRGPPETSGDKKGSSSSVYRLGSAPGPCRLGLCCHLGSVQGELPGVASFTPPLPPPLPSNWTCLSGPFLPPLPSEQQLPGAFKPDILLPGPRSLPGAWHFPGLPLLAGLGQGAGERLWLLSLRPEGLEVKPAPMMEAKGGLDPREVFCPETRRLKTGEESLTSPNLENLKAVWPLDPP", "procedure,_shortened": "as §1"}, "ELF1": {"biological_target": "ELF1 (Homo sapiens, UniProt P32519 1-619)", "sequence (P32519 whole entry)": "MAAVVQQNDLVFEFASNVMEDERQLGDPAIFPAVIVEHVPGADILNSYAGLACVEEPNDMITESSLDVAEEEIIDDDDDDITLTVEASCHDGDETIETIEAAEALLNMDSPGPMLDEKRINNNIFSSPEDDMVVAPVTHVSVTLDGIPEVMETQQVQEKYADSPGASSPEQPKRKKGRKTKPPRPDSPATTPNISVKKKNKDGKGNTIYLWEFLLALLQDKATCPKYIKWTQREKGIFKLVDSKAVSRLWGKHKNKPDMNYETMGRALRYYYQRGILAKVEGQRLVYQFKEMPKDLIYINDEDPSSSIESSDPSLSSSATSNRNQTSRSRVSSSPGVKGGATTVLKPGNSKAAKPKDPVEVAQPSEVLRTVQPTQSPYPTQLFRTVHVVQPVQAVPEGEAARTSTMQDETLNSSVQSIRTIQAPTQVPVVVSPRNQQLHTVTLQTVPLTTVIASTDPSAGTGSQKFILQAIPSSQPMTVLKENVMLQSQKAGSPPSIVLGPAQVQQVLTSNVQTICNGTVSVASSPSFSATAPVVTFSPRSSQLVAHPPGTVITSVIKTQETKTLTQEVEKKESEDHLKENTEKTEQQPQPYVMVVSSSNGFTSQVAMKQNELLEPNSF", "procedure,_shortened": "as §1"}, "ELK4": {"biological_target": "T5, ELK4 (Homo sapiens, UniProt P28324-2 1-405)", "T5 sequence": "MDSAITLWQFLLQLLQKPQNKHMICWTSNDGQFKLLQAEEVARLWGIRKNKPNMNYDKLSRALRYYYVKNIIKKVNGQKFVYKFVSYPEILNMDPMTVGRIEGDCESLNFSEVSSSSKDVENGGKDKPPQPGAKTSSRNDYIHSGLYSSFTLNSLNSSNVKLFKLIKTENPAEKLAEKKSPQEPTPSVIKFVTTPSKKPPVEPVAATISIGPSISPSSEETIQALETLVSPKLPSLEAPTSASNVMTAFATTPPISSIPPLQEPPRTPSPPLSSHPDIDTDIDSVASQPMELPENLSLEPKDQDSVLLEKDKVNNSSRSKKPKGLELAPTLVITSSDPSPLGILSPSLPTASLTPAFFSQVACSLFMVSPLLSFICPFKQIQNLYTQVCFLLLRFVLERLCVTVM", "procedure,_shortened": "as §1"}, "ETV2": {"biological_target": "T6, ETV2 (Homo sapiens, UniProt O00321 1-342)", "T6 sequence": "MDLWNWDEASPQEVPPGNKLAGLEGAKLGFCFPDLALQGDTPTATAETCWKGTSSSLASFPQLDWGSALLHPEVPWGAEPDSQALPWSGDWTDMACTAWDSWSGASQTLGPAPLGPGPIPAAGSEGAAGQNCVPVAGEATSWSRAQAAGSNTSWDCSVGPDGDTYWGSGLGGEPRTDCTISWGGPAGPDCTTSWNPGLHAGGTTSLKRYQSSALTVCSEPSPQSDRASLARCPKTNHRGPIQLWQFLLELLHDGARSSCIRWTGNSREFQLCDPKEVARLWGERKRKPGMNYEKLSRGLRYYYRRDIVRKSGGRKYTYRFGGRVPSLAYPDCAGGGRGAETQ", "procedure,_shortened": "as §1"}, "SPDEF": {"biological_target": "T7, SPDEF (Homo sapiens, UniProt O95238 1-335)", "T7 sequence": "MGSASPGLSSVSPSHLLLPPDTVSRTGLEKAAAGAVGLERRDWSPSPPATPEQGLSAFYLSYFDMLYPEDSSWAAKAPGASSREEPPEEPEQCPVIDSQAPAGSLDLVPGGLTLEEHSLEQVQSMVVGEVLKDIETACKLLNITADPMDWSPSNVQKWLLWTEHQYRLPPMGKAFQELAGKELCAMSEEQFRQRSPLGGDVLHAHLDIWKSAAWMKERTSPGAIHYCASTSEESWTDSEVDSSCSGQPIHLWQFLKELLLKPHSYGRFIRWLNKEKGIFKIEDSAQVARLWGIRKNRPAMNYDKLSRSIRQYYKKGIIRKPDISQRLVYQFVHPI", "procedure,_shortened": "as §1"}, "ELF5": {"biological_target": "T8, ELF5 (Homo sapiens, UniProt Q9UKW6-2 1-255)", "T8 sequence": "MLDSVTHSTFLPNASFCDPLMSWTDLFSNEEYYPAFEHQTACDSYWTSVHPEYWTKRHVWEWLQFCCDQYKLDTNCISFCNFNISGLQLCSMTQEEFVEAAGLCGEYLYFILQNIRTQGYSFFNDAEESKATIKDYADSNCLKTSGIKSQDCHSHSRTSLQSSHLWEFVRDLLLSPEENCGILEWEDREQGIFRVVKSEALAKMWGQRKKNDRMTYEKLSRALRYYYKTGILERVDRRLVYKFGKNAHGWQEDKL", "procedure,_shortened": "as §1"}},
  "data": [
    {"sequence": "GTACAG", "values": [
      {"measurement": "binding signal", "setting": "SPIB", "value": "1.01 fold enrichment (6-mer frequency, TF over GST control)"},
      {"measurement": "binding signal", "setting": "SPIC", "value": "1.02 fold enrichment (6-mer frequency, TF over GST control)"},
      {"measurement": "binding signal", "setting": "ERF", "value": "1.02 fold enrichment (6-mer frequency, TF over GST control)"},
      {"measurement": "binding signal", "setting": "ETV7", "value": "1.06 fold enrichment (6-mer frequency, TF over GST control)"}
    ]},
    {"sequence": "GCCATC", "values": [
      {"measurement": "binding signal", "setting": "SPIC", "value": "1.17 fold enrichment (6-mer frequency, TF over GST control)"},
      {"measurement": "binding signal", "setting": "ETV3L", "value": "1.03 fold enrichment (6-mer frequency, TF over GST control)"}
    ]},
    {"sequence": "CGCTGT", "values": [
      {"measurement": "binding signal", "setting": "ELF1", "value": "1.01 fold enrichment (6-mer frequency, TF over GST control)"},
      {"measurement": "binding signal", "setting": "SPIC", "value": "1.1 fold enrichment (6-mer frequency, TF over GST control)"},
      {"measurement": "binding signal", "setting": "ELK4", "value": "1.04 fold enrichment (6-mer frequency, TF over GST control)"},
      {"measurement": "binding signal", "setting": "ETV2", "value": "1.01 fold enrichment (6-mer frequency, TF over GST control)"},
      {"measurement": "binding signal", "setting": "ERF", "value": "1.12 fold enrichment (6-mer frequency, TF over GST control)"}
    ]},
    {"sequence": "CGGGTT", "values": [
      {"measurement": "binding signal", "setting": "SPIC", "value": "1 fold enrichment (6-mer frequency, TF over GST control)"},
      {"measurement": "binding signal", "setting": "SPDEF", "value": "1.09 fold enrichment (6-mer frequency, TF over GST control)"},
      {"measurement": "binding signal", "setting": "ELF5", "value": "1.02 fold enrichment (6-mer frequency, TF over GST control)"}
    ]},
    {"sequence": "AGATGG", "values": [
      {"measurement": "binding signal", "setting": "SPIC", "value": "1.1 fold enrichment (6-mer frequency, TF over GST control)"},
      {"measurement": "binding signal", "setting": "ETV2", "value": "1.02 fold enrichment (6-mer frequency, TF over GST control)"}
    ]}
  ]
}
